Screening data from PubChem.
HPGD inh: inhibitors of human 15-hydroxyprostaglandin dehydrogenase (HPGD). 150,000 compounds, 4.3% hits. P15428. Potency, µM, without a hit: at the top dose activity change, negative = inhibition, hits mostly inhibitors. AID 894. purified HPGD, NADH fluorescence kinetic, PGE2 substrate; also: potency is read from the fitted curve at half-maximal effect; % is scaled to controls: 0 for no effect and ±100 for the full control effect
Target sequence (P15428 whole entry, looked up): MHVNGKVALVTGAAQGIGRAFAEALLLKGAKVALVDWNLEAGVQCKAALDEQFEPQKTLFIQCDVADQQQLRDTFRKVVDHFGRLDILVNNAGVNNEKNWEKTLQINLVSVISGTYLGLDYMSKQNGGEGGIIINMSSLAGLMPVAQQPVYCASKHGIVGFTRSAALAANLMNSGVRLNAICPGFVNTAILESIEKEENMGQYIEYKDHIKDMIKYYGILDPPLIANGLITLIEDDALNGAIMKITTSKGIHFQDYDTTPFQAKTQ
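20 nM HPGD preincubated 15 min at room temperature with compound in 50 mM Tris-HCl pH 8, 0.01% Tween 20. Started with 1 mM NAD+ and 30 uM prostaglandin E2; NADH fluorescence (360/450 nm) read 5 times over 30-s intervals, last minus first.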
HTT ATP protect: cytoprotection in Huntington HTT-Q103 PC12 cell model; 230,000 compounds, 0.14% hits; PC12 HTT-Q103 induced, cytoprotection, ATP luminescence, 40 h; Potency, µM (top dose mostly 56.4 µM), for the others: cytoprotection (ATP increase), usual class: activators; active = well fitted curve in the direction sought with a large enough effect; inconclusive = small, poorly fitted or top-dose-only effect, or another doubt; inactive = no such curve, though single readings can be large; an effect the other way counts as inactive or inconclusive; also: potency is read from the fitted curve at half-maximal effect; % of control where 0% means no effect; nearly all actives have a fitted effect of over 45% in size
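Cells were plated at 1500 per well in phenol red-free DMEM with 5% equine and 5% calf serum. Tebufenozide (100 nM final) and compounds were added, then ATPlite reagent, and luminescence was read.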
CBFb RUNX1 block: blocks binding between human CBF-beta and RUNX1. Potency, µM (series often up to 59.8 µM), inactives show at the top dose activity, negative = inhibition, hits mostly inhibitors. 230,000 tested, under 10 active. AlphaScreen CBFb-His/RUNX1-biotin binding, biochemical. Q01196+Q13951; active = well fitted curve in the direction sought with a large enough effect; inconclusive = small, poorly fitted or top-dose-only effect, or another doubt; inactive = no such curve, though single readings can be large; an effect the other way counts as inactive or inconclusive; also: % of control where 0% means no effect
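Inhibition was taken as any reduction in AlphaScreen signal from the CBF-beta–RUNX1 pair (His and biotin tags, 30 nM each), measured after compound (15 min) and bead (90 min) incubations at room temperature.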
HttQ103 aggreg: reduces HttQ103-GFP aggregates in PC12 cells. PC12 HttQ103-GFP aggregates, Acumen cytometry, 40 h. Potency, µM (highest dose often 46.1 µM), for the others: at the top dose activity change, negative = inhibition, most hits filed as inhibitors. 220,000 compounds, 1.1% hits; active = well fitted curve in the direction sought with a large enough effect; inconclusive = small, poorly fitted or top-dose-only effect, or another doubt; inactive = no such curve, though single readings can be large; an effect the other way counts as inactive or inconclusive; also: potency is read from the fitted curve at half-maximal effect; % is scaled to controls: 0 for no effect and ±100 for the full control effect; nearly all actives have a fitted effect of over 60% in size
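Quantitative HTS on tebufenozide-induced (100 nM) PC12 cells stably expressing polyQ103 Huntingtin exon 1–GFP. Reduction of bright GFP aggregates, detected by laser scanning cytometry after lysis, identified actives across the titration.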
ALDH1A1 block: inhibitors of human aldehyde dehydrogenase 1A1; 220,000 compounds, 7.3% hits; Potency, µM (highest dose often 75.3 µM), for the others: at the highest dose activity, negative = inhibition, most hits filed as inhibitors; Purified ALDH1A1, NADH fluorescence, propionaldehyde substrate; P00352;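 also: potency is read from the fitted curve at half-maximal effect; plate controls were no enzyme wells and a reference inhibitor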
KDM4E inh: inhibitors of human JMJD2E histone demethylase. B2RXH2. JMJD2E catalytic domain, FDH-coupled NADH fluorescence (FDH is formaldehyde dehydrogenase). Potency, µM (series often up to 57.1 µM), without a hit: at the highest dose activity change, negative = inhibition, hits mostly inhibitors. 230,000 compounds, 1.6% hits. AID 2147;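 also: potency is read from the fitted curve at half-maximal effect; 0% = wells with enzyme and -100% = buffer wells without enzyme; nearly all actives have a fitted effect of over 50% in size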
Target sequence (B2RXH2 1-337 limits assumed): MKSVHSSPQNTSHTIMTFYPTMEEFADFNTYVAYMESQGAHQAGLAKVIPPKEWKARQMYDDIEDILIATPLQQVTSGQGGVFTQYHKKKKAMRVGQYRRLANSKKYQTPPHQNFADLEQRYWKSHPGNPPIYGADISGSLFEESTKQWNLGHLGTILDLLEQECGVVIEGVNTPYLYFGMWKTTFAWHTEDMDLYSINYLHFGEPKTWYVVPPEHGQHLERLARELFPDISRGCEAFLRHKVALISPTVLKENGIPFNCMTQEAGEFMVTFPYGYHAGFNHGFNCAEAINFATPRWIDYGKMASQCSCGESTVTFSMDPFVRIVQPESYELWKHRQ
An asterisk follows results filed as active; ! = a repeat was not active; [ ] = dose if it differs, or a comment. An excerpt weighted towards active compounds, which were near 9.8% of everything screened. Unless noted, calls follow the shape of the dose curve; as a rule, active = well fitted inhibition curve with a large enough effect (not every such curve was filed as active); inconclusive = small, poorly fitted or top-dose-only effect, or another doubt; inactive = no such curve, though single readings can be large or run the other way.

NC(=O)CSCc1c(Cl)cccc1Cl was read as HPGD inh 2%, HTT ATP protect 7%, CBFb RUNX1 block 5%, HttQ103 aggreg -9%, ALDH1A1 block 1% and KDM4E inh 0%.
`COc1ccc(-c2nc(C)sc2C)cc1` gave HPGD inh 28µM*, HTT ATP protect -11%[10 µM], CBFb RUNX1 block 1%, HttQ103 aggreg 10%, ALDH1A1 block inconclusive and KDM4E inh -14%.
COc1ccc(NC(=O)c2cc(C(C)C)on2)c(OC)c1 was read as HPGD inh inconclusive, HTT ATP protect -4%[10 µM], CBFb RUNX1 block 9%, HttQ103 aggreg 13%, ALDH1A1 block 4µM* and KDM4E inh -19%.
CCCCc1ccc(NC(=O)CN2NS(=O)(=O)c3ccccc3C2=O)cc1 was read as HPGD inh -7%, HTT ATP protect -13%, CBFb RUNX1 block 2%, HttQ103 aggreg 22%, ALDH1A1 block 4µM* and KDM4E inh -4%.
Screening Cc1ccc(S(=O)(=O)NCCc2ccc(S(N)(=O)=O)cc2)cc1 returned HPGD inh -7%, HTT ATP protect 41%, CBFb RUNX1 block 0%, HttQ103 aggreg 0%, ALDH1A1 block 25µM* and KDM4E inh 3%.
For COc1ccc(C(=O)N2CCC3(CCN(Cc4cc(C(F)(F)F)cc(C(F)(F)F)c4)CC3)CC2)cc1 the results were HPGD inh -15%, HTT ATP protect inconclusive and ALDH1A1 block 1%.
Screening COC(=O)c1ccc(C2c3c(oc4ccccc4c3=O)C(=O)N2CCCN2CCOCC2)cc1 (stereo not drawn) returned HPGD inh -12%, HTT ATP protect -7%, CBFb RUNX1 block -3%, HttQ103 aggreg 4%, ALDH1A1 block inconclusive and KDM4E inh -10%.
Screening C/C(=N\Nc1ccc(C(=O)O)cc1)c1nc2ccccc2n1C returned HPGD inh 16µM*, HTT ATP protect -1%[10 µM], CBFb RUNX1 block 8%, HttQ103 aggreg 22%, ALDH1A1 block 5% and KDM4E inh -11%.
For CCO/N=C(/c1nonc1N)N1CCN(c2ccc([N+](=O)[O-])cc2)CC1 the results were HPGD inh -14%, HTT ATP protect -28%, CBFb RUNX1 block -5%, HttQ103 aggreg -3%, ALDH1A1 block 11µM* and KDM4E inh 2%.
CC(=O)Oc1cccc2c1C(=O)c1c(OC(C)=O)cc(C(=O)O)cc1C2=O was read as HPGD inh inconclusive, HTT ATP protect inconclusive, CBFb RUNX1 block 2%, HttQ103 aggreg inconclusive, ALDH1A1 block inconclusive and KDM4E inh inconclusive.
Screening Cc1cccc(-c2nnc(SCC3CNC(=O)O3)n2-c2ccc(Cl)cc2)c1 (stereo not drawn) returned HPGD inh -18%, HTT ATP protect 22%[10 µM], CBFb RUNX1 block -3%, HttQ103 aggreg 5%, ALDH1A1 block 1.4µM* and KDM4E inh -7%.
Cc1ccc(-c2noc(C3CCN(S(=O)(=O)c4ccc5c(c4)OCCO5)CC3)n2)o1 was read as HPGD inh -3%, HTT ATP protect -8%[10 µM], CBFb RUNX1 block -3%, HttQ103 aggreg inconclusive, ALDH1A1 block 28µM* and KDM4E inh -12%.
O=S(=O)(N1CCCCC1)N1CCN(CC(O)COc2ccc3cc(Br)ccc3c2)CC1 (stereo not drawn) was read as HPGD inh -7%, HTT ATP protect -13%, CBFb RUNX1 block 7%, HttQ103 aggreg -21%, ALDH1A1 block inconclusive and KDM4E inh 2%.
`CCN(CC)S(=O)(=O)c1ccc(NC(=O)CSc2ncnc3ccccc23)cc1` gave HPGD inh -13%, HTT ATP protect -9%[10 µM], CBFb RUNX1 block 19%, HttQ103 aggreg 16%, ALDH1A1 block -7% and KDM4E inh -1%.
`CCn1c(SCC(=O)Nc2ccc(C(C)=O)cc2)nc2ccccc21` gave HPGD inh -23%, HTT ATP protect -18%, CBFb RUNX1 block 1%, HttQ103 aggreg inconclusive, ALDH1A1 block -2% and KDM4E inh -1%.
For COc1ccc([N+](=O)[O-])cc1-n1cnnn1 the results were HTT ATP protect 29%[10 µM], CBFb RUNX1 block 1%, HttQ103 aggreg 20%[9.22 µM], ALDH1A1 block -14% and KDM4E inh -19%.
COc1ccc(OC)c(/C=C2\S/C(=N/NC(=O)c3ccc4ccccc4c3)NC2=O)c1 was read as HPGD inh 4µM*, HTT ATP protect 19%[10 µM], CBFb RUNX1 block 26%, HttQ103 aggreg inconclusive, ALDH1A1 block inconclusive and KDM4E inh inconclusive.
COCCNC(=O)Cn1c(=O)n(C)c2ccccc21 was read as HPGD inh -5%, HTT ATP protect 19%, CBFb RUNX1 block 4%, HttQ103 aggreg -31%, ALDH1A1 block 6% and KDM4E inh 5%.
`CCOC(=O)c1c[nH][nH]c1=O` gave HTT ATP protect 1%[10 µM], CBFb RUNX1 block 4%, HttQ103 aggreg 3%[9.22 µM] and KDM4E inh 5%.
For CC(Oc1ccccc1Cl)C(=O)N1CCOCC1 (stereo not drawn) the results were HPGD inh 28µM*, HTT ATP protect -3%[10 µM], CBFb RUNX1 block -1%, HttQ103 aggreg 13%, ALDH1A1 block inconclusive and KDM4E inh 1%.
For Cc1c(C(=O)c2ccc(N(C)C)cc2)c2ccccn2c1CCC#N the results were HTT ATP protect -48%, CBFb RUNX1 block -12%, HttQ103 aggreg -14%, ALDH1A1 block 16µM* and KDM4E inh inconclusive.
Screening CC(=O)Nc1ccc(C(=O)OCC(=O)Nc2ccc(N3CCOCC3)cc2)cc1 returned HTT ATP protect -27%, CBFb RUNX1 block -5%, HttQ103 aggreg -6%, ALDH1A1 block 18µM* and KDM4E inh 1%.
`COc1ccc2nc(-c3cccc(N)c3)[nH]c2c1` gave HPGD inh inconclusive, HTT ATP protect 13%[1.9 µM], CBFb RUNX1 block -2%, HttQ103 aggreg inconclusive, ALDH1A1 block -7% and KDM4E inh 3%.
Screening CN1CCC(=NNC(=O)c2cn(-c3ccccc3)nc2-c2ccccc2)CC1 returned HPGD inh -3%, HTT ATP protect 13%[10 µM], CBFb RUNX1 block -3%, HttQ103 aggreg -25%, ALDH1A1 block 1.3µM* and KDM4E inh -7%.
O=C(NCCO)c1ccccc1O was read as HPGD inh inconclusive, HTT ATP protect 7%, CBFb RUNX1 block 6%, HttQ103 aggreg 10%, ALDH1A1 block inconclusive and KDM4E inh inconclusive.
